The text below walks through data of paper PMC7862700, “An all-to-all approach to the identification of sequence-specific readers for epigenetic DNA modifications on cytosine”.

Common to all, as to assay: DAPPL (digital affinity profiling via proximity ligation, sequencing); 10 mM Tris-HCl pH 7.5, 50 mM NaCl, 1 mM DTT, 4% glycerol, room temperature, 30 min; GST-TFs on glutathione beads, 16-mer random dsDNA library, 0.1% formaldehyde crosslink after washing; high values mean tight binding
The target of assay [1] is T1, FEV (Homo sapiens, UniProt Q99581 1-238).
T1 sequence: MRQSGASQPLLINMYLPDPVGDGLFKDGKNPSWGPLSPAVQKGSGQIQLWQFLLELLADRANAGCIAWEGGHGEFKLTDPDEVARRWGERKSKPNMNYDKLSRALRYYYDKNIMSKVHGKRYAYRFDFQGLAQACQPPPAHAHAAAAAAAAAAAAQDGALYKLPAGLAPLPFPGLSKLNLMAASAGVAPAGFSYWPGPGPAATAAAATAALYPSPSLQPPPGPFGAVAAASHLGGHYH
Conditions: protein: recombinant; tags: N-terminal GST; dsDNA, one strand shown. In outline: (§1)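 After expression in yeast as GST fusions, human transcription factors were bound to glutathione beads, DNA-barcoded and mixed with a tag-only sample. The pools were incubated with 200 nmole of a 16-mer random double-stranded DNA library in Tris/NaCl/DTT/glycerol buffer (30 min, room temperature), washed and crosslinked with 0.1% formaldehyde. Proximity ligation with BsaI/T4 ligase ran for 1 h at 37 °C, before PCR amplification and sequencing on an Illumina NextSeq500. Binding signal is a hexamer's read frequency for a factor divided by its frequency for the tag-only sample.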

In assay [2] the target is ETV5 (Homo sapiens, UniProt P41161 1-510). Conditions: protein: recombinant; tags: N-terminal GST; dsDNA, one strand shown. The gist of the method:
as §1

Assay [3] has as its target HSF1 (Homo sapiens, UniProt Q00613 1-529). Conditions: protein: recombinant; tags: N-terminal GST; chain copies: 3; dsDNA, one strand shown. In outline:
as §1

The target of assay [4] is T2, SPIC (Homo sapiens, UniProt Q8N5J4 1-248).
T2 sequence: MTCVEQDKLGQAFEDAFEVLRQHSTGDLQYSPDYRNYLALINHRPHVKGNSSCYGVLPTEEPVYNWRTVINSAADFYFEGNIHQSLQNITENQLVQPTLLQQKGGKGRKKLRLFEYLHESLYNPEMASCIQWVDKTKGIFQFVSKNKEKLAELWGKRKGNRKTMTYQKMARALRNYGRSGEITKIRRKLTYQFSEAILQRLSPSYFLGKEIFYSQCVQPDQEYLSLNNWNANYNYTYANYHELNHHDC
Conditions: protein: recombinant; tags: N-terminal GST; dsDNA, one strand shown. In outline: as §1

Assay [5] has as its target ELF4 (Homo sapiens, UniProt Q99607 1-663). Conditions: protein: recombinant; tags: N-terminal GST; dsDNA, one strand shown. In outline:
as §1

In assay [6] the target is T3, ELK4 (Homo sapiens, UniProt P28324-2 1-405).
T3 sequence: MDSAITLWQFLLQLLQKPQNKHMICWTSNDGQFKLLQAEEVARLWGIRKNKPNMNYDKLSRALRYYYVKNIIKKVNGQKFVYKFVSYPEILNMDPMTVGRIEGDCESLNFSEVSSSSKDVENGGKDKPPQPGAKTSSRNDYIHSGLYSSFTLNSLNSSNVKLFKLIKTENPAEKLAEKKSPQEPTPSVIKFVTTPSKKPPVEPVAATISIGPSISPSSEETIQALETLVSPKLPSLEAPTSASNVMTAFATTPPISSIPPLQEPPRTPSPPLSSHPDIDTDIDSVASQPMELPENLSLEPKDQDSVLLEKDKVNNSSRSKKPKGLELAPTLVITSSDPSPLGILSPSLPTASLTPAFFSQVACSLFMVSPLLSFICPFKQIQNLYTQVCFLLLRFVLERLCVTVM
The settings on record: protein: recombinant; tags: N-terminal GST; dsDNA, one strand shown. The gist of the method:
as §1

In assay [7] the target is T4, ETV2 (Homo sapiens, UniProt O00321 1-342).
T4 sequence: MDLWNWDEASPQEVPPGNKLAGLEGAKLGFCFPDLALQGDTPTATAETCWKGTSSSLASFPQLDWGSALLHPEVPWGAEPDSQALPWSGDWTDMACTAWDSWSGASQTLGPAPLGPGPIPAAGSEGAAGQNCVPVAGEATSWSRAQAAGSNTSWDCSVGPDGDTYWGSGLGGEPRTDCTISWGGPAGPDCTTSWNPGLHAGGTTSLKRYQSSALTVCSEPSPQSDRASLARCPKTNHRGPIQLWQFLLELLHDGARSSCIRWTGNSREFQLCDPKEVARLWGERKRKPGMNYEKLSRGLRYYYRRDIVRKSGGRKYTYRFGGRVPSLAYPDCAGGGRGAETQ
The settings on record: protein: recombinant; tags: N-terminal GST; dsDNA, one strand shown. In outline:
as §1

Assay [8] addresses T5, ELF3 (Homo sapiens, UniProt P78545 1-371).
T5 sequence: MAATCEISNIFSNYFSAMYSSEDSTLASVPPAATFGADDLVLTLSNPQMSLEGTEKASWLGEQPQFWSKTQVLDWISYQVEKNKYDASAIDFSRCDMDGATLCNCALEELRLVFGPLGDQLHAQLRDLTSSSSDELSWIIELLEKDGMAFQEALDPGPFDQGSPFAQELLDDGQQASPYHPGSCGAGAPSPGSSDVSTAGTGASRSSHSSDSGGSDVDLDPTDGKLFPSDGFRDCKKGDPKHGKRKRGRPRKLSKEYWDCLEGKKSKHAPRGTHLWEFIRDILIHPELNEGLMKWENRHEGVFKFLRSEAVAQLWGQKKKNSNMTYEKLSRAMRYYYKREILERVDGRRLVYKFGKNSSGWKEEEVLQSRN
The settings on record: protein: recombinant; tags: N-terminal GST; dsDNA, one strand shown. In outline: as §1

Assay [9] addresses CRX (Homo sapiens, UniProt O43186 1-299). Conditions: protein: recombinant; tags: N-terminal GST; dsDNA, one strand shown. The gist of the method: as §1
In assay [10] the target is ETV1 (Homo sapiens, UniProt P50549 1-477). Conditions: protein: recombinant; tags: N-terminal GST; dsDNA, one strand shown. In outline: as §1
Chain of ETV1 (P50549 whole entry): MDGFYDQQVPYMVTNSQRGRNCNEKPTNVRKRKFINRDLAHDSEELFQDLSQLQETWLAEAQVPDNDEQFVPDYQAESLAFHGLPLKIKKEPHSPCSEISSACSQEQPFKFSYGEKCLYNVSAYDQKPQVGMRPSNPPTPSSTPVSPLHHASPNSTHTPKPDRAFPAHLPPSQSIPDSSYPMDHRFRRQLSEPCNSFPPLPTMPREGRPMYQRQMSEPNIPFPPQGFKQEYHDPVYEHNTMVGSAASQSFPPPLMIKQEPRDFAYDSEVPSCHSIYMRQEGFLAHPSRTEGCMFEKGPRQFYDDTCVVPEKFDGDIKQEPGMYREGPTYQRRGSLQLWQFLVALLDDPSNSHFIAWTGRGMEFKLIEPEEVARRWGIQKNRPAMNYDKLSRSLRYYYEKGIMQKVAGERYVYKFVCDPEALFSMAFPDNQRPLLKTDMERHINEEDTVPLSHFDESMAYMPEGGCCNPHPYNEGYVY
Assay [11] concerns the target T6, ERF (Homo sapiens, UniProt P50548 1-548).
T6 sequence: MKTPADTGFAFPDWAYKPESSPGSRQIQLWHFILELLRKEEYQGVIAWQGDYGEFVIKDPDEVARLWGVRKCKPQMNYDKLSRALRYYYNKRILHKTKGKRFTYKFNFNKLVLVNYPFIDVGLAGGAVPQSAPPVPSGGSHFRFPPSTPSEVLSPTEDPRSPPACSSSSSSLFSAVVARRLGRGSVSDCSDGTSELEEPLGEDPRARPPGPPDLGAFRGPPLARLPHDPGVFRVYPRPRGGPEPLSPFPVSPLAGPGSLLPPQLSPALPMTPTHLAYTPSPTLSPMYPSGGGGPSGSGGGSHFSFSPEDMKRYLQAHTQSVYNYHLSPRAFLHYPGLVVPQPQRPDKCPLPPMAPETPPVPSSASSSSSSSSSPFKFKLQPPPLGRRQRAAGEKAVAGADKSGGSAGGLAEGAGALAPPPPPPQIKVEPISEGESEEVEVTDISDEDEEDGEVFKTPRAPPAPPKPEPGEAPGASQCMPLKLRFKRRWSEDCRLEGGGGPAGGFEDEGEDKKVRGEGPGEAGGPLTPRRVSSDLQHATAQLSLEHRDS
Conditions: protein: recombinant; tags: N-terminal GST; dsDNA, one strand shown. The gist of the method: as §1

For assay [12], the target named is T7, ETV3L (Homo sapiens, UniProt Q6ZN32 1-361).
T7 sequence: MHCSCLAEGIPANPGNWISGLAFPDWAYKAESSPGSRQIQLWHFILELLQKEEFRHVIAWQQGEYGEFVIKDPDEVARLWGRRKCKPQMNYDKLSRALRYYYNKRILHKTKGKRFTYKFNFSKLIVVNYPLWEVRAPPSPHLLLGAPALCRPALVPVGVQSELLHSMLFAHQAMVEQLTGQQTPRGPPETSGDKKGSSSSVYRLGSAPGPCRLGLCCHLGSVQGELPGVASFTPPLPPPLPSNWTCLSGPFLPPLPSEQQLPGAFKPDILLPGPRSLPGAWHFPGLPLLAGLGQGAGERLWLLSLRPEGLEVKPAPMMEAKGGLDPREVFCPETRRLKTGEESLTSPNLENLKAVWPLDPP
The settings on record: protein: recombinant; tags: N-terminal GST; dsDNA, one strand shown. In outline:
as §1

Assay [13] concerns the target T8, ETS2 (Homo sapiens, UniProt P15036 1-469).
T8 sequence: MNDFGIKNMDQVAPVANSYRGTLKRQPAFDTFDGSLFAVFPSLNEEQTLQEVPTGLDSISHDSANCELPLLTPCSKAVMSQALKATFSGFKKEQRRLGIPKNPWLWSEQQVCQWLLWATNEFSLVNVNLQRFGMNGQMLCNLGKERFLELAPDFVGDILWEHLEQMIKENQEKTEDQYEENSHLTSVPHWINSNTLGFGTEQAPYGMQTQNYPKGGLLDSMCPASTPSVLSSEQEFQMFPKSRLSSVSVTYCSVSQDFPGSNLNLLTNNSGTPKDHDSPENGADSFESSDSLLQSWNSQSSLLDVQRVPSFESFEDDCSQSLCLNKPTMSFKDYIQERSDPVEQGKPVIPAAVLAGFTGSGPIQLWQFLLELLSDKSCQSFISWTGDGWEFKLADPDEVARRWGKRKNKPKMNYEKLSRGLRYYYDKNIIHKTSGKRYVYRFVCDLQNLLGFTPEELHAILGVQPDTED
Conditions: protein: recombinant; tags: N-terminal GST; dsDNA, one strand shown. The gist of the method: as §1

For assay [14], the target named is T9, SPDEF (Homo sapiens, UniProt O95238 1-335).
T9 sequence: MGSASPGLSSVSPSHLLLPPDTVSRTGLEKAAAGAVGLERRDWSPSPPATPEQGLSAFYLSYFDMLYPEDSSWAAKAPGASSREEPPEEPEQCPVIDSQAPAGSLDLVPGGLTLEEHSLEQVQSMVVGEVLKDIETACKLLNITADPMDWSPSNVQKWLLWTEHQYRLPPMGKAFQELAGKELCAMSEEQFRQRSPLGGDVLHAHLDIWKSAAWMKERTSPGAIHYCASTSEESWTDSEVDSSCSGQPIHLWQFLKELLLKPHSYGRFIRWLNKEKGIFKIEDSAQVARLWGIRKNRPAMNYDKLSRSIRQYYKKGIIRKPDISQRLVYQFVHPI
Conditions: protein: recombinant; tags: N-terminal GST; dsDNA, one strand shown. The gist of the method: as §1

Assay [15] concerns the target T10, ETV7 (Homo sapiens, UniProt Q9Y603 1-341).
T10 sequence: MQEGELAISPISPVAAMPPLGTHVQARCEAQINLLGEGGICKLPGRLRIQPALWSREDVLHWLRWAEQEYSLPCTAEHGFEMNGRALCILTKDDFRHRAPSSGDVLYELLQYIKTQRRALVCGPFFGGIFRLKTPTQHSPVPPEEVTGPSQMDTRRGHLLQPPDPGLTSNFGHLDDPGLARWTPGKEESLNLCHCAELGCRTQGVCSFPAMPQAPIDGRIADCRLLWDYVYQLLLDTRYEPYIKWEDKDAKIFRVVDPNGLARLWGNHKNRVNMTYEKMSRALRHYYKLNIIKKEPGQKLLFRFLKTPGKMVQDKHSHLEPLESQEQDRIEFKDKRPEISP
Conditions: protein: recombinant; tags: N-terminal GST; dsDNA, one strand shown. In outline: as §1

The target in assay [16] is T11, ELF5 (Homo sapiens, UniProt Q9UKW6-2 1-255).
T11 sequence: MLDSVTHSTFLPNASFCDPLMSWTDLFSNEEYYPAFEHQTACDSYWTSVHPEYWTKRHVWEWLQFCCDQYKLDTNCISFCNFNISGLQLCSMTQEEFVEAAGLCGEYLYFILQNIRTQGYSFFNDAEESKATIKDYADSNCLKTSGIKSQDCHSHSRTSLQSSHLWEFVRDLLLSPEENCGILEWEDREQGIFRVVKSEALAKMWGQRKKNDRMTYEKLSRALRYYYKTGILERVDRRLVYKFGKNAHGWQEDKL
Conditions: protein: recombinant; tags: N-terminal GST; dsDNA, one strand shown. The gist of the method:
as §1

Assay [17] has as its target T12, ETV3 (Homo sapiens, UniProt P41162-2 1-143).
T12 sequence: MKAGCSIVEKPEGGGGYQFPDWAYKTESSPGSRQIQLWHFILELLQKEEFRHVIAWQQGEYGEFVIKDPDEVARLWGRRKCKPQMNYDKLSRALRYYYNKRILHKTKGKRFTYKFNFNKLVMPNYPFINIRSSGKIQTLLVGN
The settings on record: protein: recombinant; tags: N-terminal GST; dsDNA, one strand shown. The gist of the method:
as §1

The target in assay [18] is ETV6 (Homo sapiens, UniProt P41212 1-452). Conditions: protein: recombinant; tags: N-terminal GST; dsDNA, one strand shown. The gist of the method: as §1
Chain of ETV6 (P41212 whole entry): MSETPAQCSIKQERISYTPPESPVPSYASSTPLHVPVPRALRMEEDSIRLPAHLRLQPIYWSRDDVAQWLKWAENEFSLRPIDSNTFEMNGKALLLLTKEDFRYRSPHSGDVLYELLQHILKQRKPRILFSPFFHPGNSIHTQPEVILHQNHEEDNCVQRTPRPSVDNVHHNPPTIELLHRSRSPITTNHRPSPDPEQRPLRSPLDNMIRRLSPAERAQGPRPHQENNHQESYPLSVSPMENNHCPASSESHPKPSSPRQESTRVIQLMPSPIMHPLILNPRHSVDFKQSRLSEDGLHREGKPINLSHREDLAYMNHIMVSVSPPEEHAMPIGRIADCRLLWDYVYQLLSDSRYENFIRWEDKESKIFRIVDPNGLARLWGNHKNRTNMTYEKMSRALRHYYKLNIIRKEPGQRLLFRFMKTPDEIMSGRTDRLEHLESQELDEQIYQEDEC

Chain of ELF4 (Q99607 whole entry): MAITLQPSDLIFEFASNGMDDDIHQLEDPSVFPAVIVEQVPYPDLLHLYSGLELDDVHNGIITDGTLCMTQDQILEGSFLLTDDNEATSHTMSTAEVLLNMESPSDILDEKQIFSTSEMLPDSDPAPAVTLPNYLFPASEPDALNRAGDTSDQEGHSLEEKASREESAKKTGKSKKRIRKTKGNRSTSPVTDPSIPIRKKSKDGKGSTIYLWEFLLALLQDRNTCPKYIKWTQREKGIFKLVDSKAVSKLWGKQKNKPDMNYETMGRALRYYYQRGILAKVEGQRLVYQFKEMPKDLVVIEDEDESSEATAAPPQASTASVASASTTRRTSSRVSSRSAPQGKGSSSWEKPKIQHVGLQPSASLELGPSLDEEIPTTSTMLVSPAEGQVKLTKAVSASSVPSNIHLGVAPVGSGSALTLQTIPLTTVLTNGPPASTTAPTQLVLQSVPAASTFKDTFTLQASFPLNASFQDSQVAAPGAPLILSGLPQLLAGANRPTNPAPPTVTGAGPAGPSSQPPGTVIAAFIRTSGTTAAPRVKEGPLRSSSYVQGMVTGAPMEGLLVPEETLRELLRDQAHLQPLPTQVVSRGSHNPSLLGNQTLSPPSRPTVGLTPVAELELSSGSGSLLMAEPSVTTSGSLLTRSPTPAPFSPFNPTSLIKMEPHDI
Chain of HSF1 (Q00613 whole entry): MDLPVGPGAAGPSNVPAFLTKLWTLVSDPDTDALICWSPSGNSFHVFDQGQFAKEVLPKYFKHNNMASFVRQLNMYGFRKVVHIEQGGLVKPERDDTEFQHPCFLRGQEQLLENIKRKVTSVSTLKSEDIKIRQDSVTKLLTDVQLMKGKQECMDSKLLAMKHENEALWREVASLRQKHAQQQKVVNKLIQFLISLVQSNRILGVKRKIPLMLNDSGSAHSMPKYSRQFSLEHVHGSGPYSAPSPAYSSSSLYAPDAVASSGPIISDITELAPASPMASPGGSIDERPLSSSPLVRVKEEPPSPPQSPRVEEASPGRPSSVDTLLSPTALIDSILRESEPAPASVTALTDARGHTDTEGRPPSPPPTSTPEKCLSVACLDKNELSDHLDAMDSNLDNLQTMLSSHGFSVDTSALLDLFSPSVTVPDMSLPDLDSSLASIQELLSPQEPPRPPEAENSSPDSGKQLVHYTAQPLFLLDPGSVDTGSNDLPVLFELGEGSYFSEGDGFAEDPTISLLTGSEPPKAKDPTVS
Chain of CRX (O43186 whole entry): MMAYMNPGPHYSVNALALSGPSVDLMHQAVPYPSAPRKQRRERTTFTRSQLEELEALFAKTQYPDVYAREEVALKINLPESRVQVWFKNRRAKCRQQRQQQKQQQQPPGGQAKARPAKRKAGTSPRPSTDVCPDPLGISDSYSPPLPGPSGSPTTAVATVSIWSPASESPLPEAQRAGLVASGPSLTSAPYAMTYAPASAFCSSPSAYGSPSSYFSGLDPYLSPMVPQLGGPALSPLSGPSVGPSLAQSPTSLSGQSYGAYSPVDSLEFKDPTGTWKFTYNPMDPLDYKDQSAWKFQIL
Chain of ETV5 (P41161 whole entry): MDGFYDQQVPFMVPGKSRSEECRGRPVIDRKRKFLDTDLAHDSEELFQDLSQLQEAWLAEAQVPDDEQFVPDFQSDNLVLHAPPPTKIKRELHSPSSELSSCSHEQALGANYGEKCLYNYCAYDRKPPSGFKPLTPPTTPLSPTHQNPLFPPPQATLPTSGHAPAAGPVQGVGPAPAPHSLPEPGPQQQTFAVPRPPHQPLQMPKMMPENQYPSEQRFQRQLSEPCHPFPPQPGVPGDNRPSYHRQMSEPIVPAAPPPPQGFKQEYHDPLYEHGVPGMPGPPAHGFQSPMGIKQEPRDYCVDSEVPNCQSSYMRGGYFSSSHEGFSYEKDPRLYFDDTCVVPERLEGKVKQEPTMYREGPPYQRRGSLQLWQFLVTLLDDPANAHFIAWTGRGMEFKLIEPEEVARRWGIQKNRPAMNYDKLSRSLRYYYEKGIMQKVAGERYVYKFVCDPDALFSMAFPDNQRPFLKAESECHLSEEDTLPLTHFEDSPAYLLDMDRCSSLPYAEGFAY

Regarding ACGACT, the binding signal in assay [1] is 1.28 fold enrichment (6-mer frequency, TF over GST control); in assay [2] it was 1.15 fold enrichment (6-mer frequency, TF over GST control); in assay [3], 1.2 fold enrichment (6-mer frequency, TF over GST control); in [4], 1.26 fold enrichment (6-mer frequency, TF over GST control); in assay [5] it was 1.23 fold enrichment (6-mer frequency, TF over GST control); in [6], 1.39 fold enrichment (6-mer frequency, TF over GST control). Further, the binding signal in assay [7] was 1.27 fold enrichment (6-mer frequency, TF over GST control); in assay [8], 1.11 fold enrichment (6-mer frequency, TF over GST control); in assay [9], 1.19 fold enrichment (6-mer frequency, TF over GST control); in assay [10], 1.29 fold enrichment (6-mer frequency, TF over GST control); in assay [11] it was 1.15 fold enrichment (6-mer frequency, TF over GST control); in assay [12], 1.28 fold enrichment (6-mer frequency, TF over GST control). In addition, the binding signal is 1.28 fold enrichment (6-mer frequency, TF over GST control) in assay [13]; 1.19 fold enrichment (6-mer frequency, TF over GST control) in assay [14]; 1.17 fold enrichment (6-mer frequency, TF over GST control) in assay [15]; 1.23 fold enrichment (6-mer frequency, TF over GST control) in assay [16]; 1.22 fold enrichment (6-mer frequency, TF over GST control) in assay [17]; 1.17 fold enrichment (6-mer frequency, TF over GST control) in assay [18].
